Test results published in the supplement of paper PMC10849652.
Of roughly 7,900 targets only a part is listed; those with a hit were picked by preference. About 0.6% of all pairs of compound and target were hits. A number with no mark means an inactive call.

Experiments:
Experiment in all cases: log2 fold change, soluble protein after heating vs DMSO (PISA); higher = thermal stabilisation; K562 cells, 10 uM, 30 min; active = over 0.2 and 3.5 SD of the protein, either way, in both replicates (recomputed)
bafetinib = compound: Cc1ccc(NC(=O)c2ccc(CN3CC[C@H](N(C)C)C3)c(C(F)(F)F)c2)cc1Nc1nccc(-c2cncnc2)n1 [bafetinib]
Method in brief: (§1)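 Aliquots of K562 cells (2×10^6 cells/mL) treated with 10 μM compound for 30 min were heated for 3 min over 48°C-58°C. After pooling and extraction in PBS with 0.5% NP-40 at 4°C, soluble protein from a 21,000xg, 90 min spin was quantified by TMTpro 16plex LC-MS/MS with channel sums equalised. Thermal stability is expressed against control samples, from duplicates, as a log2 fold change.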

[1] = compound: Cc1cccc(CC(=O)N2CCc3c2ccc(-c2cn(C)c4ncnc(N)c24)c3F)n1
Method in brief: as §1

nilotinib = compound: Cc1cn(-c2cc(NC(=O)c3ccc(C)c(Nc4nccc(-c5cccnc5)n4)c3)cc(C(F)(F)F)c2)cn1 [nilotinib]
Method in brief: as §1

[2] = compound: Cc1nc(Nc2n[nH]c3c2CN(C(=O)N[C@H](CN(C)C)c2ccccc2)C3(C)C)c2sccc2n1
Method in brief: as §1

dasatinib = compound: Cc1nc(Nc2ncc(C(=O)Nc3c(C)cccc3Cl)s2)cc(N2CCN(CCO)CC2)n1 [dasatinib]
Method in brief: as §1

[3] = compound: Cc1ncc(-c2ccnc(Nc3ccc(S(C)(=O)=O)cc3)n2)n1C(C)C
Method in brief: as §1

[4] = compound: Cn1cc(-c2ccc3c(c2)CCN3C(=O)Cc2cccc(C(F)(F)F)c2)c2c(N)ncnc21
Method in brief: as §1

[5] = compound: Cn1cc(-c2ccc3nnc(C(F)(F)c4ccc5ncccc5c4)n3n2)cn1
Method in brief: as §1

tipifarnib = compound: Cn1cncc1[C@@](N)(c1ccc(Cl)cc1)c1ccc2c(c1)c(-c1cccc(Cl)c1)cc(=O)n2C [tipifarnib]
Method in brief: as §1

mubritinib = compound: FC(F)(F)c1ccc(/C=C/c2nc(COc3ccc(CCCCn4ccnn4)cc3)co2)cc1 [mubritinib]
Method in brief: as §1

[6] = compound: NC(=O)Nc1cc(-c2cccc(F)c2)sc1C(=O)N[C@H]1CCCNC1
Method in brief: as §1

[7] = compound: NC(=O)c1cnc(N[C@@H]2CCCC[C@@H]2N)nc1Nc1cccc(-n2nccn2)c1
Method in brief: as §1

[8] = compound: NC1(c2ccc(-c3nc4ccn5c(=O)[nH]nc5c4cc3-c3ccccc3)cc2)CCC1
Method in brief: as §1

[9] = compound: NCC(=O)Nc1ccc(-n2nc(C(F)(F)F)cc2-c2ccc3c(ccc4ccccc43)c2)cc1
Method in brief: as §1

entinostat = compound: Nc1ccccc1NC(=O)c1ccc(CNC(=O)OCc2cccnc2)cc1 [entinostat]
Method in brief: as §1

vorinostat = compound: O=C(CCCCCCC(=O)Nc1ccccc1)NO [vorinostat]
Method in brief: as §1

citarinostat = compound: O=C(CCCCCCNC(=O)c1cnc(N(c2ccccc2)c2ccccc2Cl)nc1)NO [citarinostat]
Method in brief: as §1

silmitasertib = compound: O=C(O)c1ccc2c(c1)nc(Nc1cccc(Cl)c1)c1ccncc12 [silmitasertib]
Method in brief: as §1

[10] = compound: O=C1NC(=O)C(c2cnc3ccccn23)=C1c1cn2c3c(cc(F)cc13)CN(C(=O)N1CCCCC1)CC2
Method in brief: as §1

[11] = compound: c1cc(OCCN2CCCCC2)cc(-c2n[nH]c3ccc(-c4nnc[nH]4)cc23)c1
Method in brief: as §1

Chain of UniProt Q9NV70 (Q9NV70 whole entry, looked up): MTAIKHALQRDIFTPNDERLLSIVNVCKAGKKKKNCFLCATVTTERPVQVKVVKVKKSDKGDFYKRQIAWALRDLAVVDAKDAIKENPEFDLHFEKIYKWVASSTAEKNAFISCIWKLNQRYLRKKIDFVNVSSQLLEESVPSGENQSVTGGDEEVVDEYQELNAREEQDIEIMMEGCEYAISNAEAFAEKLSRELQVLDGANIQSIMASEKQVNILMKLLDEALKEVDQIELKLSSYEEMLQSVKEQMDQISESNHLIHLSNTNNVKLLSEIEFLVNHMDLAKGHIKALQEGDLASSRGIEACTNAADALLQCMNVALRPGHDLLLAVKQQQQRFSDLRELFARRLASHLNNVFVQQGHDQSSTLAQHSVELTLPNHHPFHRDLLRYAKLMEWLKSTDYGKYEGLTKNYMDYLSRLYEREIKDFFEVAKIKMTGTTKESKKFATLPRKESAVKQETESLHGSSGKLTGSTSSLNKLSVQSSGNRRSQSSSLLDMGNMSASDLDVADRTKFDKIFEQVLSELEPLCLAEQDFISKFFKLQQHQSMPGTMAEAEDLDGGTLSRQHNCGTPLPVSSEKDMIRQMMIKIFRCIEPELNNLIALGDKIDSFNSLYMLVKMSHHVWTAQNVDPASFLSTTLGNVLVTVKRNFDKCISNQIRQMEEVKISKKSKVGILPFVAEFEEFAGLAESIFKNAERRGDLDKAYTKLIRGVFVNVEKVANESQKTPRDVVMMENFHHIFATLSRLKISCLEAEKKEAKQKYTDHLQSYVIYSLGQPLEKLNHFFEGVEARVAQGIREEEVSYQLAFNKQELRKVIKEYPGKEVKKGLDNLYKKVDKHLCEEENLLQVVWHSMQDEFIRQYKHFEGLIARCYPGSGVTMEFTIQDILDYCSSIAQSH
Chain of UniProt Q16643 (Q16643 whole entry, looked up): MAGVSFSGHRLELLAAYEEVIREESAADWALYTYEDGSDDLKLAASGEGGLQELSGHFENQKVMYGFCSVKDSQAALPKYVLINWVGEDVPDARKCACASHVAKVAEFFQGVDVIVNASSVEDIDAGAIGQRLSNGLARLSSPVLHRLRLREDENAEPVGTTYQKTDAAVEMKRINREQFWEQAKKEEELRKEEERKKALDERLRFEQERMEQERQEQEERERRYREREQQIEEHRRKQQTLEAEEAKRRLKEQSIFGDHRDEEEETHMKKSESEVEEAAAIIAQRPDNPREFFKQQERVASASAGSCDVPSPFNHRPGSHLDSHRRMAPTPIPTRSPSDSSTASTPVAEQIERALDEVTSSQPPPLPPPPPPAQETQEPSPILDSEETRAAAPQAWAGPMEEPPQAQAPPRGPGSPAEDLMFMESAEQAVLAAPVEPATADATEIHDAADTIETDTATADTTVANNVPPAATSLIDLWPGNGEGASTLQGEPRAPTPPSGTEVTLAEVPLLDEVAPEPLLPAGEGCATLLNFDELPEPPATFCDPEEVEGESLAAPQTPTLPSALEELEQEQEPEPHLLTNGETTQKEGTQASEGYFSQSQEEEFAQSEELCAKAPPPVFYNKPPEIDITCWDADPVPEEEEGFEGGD
Chain of UniProt P25685 (P25685 whole entry, looked up): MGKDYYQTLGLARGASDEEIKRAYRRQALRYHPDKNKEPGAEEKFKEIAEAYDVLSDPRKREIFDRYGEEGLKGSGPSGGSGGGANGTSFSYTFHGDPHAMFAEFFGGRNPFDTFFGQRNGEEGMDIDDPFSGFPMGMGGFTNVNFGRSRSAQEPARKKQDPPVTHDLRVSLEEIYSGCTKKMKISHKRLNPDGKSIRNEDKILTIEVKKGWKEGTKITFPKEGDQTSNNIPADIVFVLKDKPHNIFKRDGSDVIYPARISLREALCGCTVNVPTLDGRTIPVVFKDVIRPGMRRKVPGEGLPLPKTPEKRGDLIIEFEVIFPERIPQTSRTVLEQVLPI
Chain of UniProt Q9H773 (Q9H773 whole entry, looked up): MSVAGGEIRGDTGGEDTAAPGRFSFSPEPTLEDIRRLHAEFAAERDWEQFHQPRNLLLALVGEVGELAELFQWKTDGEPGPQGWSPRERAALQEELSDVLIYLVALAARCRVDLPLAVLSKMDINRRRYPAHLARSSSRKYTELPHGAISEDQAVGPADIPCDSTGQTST
Chain of UniProt Q99615 (Q99615 whole entry, looked up): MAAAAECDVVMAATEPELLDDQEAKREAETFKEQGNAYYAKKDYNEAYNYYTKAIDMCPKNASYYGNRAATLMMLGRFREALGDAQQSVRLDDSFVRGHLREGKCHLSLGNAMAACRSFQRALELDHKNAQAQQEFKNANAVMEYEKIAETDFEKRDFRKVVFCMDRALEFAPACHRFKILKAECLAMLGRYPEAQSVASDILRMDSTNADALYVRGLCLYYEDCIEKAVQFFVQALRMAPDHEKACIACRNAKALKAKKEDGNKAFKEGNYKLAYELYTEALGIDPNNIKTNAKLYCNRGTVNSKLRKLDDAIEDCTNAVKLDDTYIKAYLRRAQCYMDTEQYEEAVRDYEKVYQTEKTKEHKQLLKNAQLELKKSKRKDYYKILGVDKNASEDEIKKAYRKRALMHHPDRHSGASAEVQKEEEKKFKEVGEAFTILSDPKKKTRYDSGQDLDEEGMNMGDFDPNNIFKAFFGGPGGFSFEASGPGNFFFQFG
Chain of UniProt O43432 (O43432 whole entry, looked up): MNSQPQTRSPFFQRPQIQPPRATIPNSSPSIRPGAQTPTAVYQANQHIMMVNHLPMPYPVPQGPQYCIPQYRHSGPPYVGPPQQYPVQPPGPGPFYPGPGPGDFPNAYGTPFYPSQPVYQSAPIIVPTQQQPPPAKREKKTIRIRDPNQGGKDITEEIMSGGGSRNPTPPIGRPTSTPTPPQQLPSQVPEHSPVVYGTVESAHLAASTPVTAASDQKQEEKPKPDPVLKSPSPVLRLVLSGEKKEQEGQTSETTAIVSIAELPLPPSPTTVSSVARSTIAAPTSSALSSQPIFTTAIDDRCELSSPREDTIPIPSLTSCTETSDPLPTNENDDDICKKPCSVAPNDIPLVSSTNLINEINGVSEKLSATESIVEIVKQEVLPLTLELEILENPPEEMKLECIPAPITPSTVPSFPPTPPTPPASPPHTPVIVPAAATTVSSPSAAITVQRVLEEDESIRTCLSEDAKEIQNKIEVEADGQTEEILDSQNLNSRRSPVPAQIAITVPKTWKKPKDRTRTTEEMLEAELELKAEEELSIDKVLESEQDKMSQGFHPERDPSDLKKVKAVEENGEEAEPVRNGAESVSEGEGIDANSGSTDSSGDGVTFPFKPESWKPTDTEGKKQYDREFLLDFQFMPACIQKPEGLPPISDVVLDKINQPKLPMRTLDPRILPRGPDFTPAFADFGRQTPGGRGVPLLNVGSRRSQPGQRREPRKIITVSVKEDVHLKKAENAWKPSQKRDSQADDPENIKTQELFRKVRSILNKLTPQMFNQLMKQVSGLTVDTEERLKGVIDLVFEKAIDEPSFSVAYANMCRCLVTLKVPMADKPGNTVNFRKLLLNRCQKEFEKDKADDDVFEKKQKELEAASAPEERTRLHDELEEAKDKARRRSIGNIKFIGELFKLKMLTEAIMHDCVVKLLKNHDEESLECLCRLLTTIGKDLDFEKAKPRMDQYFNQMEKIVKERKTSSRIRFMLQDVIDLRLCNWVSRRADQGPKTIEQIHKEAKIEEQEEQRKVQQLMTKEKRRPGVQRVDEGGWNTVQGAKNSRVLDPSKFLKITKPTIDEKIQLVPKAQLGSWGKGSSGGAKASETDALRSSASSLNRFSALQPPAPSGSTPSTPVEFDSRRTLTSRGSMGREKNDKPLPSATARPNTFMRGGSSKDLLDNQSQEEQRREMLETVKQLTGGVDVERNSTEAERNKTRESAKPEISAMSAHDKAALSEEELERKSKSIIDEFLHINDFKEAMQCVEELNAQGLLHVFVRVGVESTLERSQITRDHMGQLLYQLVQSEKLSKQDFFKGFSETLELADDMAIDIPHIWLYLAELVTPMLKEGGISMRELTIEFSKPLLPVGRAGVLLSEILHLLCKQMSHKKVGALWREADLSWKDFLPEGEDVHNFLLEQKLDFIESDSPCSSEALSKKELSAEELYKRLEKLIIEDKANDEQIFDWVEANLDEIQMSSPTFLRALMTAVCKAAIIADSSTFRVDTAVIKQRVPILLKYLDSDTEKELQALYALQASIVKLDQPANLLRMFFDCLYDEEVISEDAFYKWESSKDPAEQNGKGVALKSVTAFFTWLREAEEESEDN
Chain of UniProt Q9Y5Q0 (Q9Y5Q0 whole entry, looked up): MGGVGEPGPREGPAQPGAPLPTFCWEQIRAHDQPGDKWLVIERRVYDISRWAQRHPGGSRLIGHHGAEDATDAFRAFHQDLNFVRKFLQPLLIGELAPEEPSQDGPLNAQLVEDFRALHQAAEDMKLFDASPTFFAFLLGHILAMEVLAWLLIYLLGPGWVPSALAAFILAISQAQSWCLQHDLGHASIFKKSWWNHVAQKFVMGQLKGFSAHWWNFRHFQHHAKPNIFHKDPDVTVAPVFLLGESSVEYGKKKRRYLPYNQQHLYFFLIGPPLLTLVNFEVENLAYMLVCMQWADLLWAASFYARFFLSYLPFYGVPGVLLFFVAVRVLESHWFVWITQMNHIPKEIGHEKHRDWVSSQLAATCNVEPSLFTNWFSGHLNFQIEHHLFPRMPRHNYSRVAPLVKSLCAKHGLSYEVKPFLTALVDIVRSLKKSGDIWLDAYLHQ
Chain of UniProt Q96E09 (Q96E09 whole entry, looked up): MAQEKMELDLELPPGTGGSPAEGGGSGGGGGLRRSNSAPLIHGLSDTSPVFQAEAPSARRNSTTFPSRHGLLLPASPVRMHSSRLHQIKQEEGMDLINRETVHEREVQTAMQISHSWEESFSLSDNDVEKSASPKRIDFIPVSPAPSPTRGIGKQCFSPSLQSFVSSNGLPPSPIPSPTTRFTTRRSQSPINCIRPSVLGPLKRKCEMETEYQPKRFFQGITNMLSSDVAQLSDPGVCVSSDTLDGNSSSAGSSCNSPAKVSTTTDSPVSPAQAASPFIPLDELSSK
Chain of UniProt Q96GE9 (Q96GE9 whole entry, looked up): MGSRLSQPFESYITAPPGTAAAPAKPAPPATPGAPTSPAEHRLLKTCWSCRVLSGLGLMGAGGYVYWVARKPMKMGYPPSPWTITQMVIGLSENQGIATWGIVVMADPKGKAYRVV

Target	log2 fold change (bafetinib)	log2 fold change [1]	log2 fold change (nilotinib)	log2 fold change [2]	log2 fold change (dasatinib)	log2 fold change [3]	log2 fold change [4]	log2 fold change [5]	log2 fold change (tipifarnib)	log2 fold change (mubritinib)	log2 fold change [6]	log2 fold change [7]	log2 fold change [8]	log2 fold change [9]	log2 fold change (entinostat)	log2 fold change (vorinostat)	log2 fold change (citarinostat)	log2 fold change (silmitasertib)	log2 fold change [10]	log2 fold change [11]
FAM122A (UniProt Q96E09)	-0.096	-0.185	0.027	-0.184	-0.054	0.059	0.024	0.037	-0.059	0.009	-0.031	0.076	-0.048	0.023	0.143	0.025	-0.009	0.005	-0.052	0.062
ERLIN2 (UniProt O94905)	0.039	0.032	-0.107	0.012	-0.023	0.023	-0.104	0	0.024	-0.049	0.04	-0.047	-0.01	-0.062	0.032	0.048	0.011	0.002	0.069	-0.044
CYFIP1 (UniProt Q7L576)	-0.064	0.002	-0.015	-0.064	-0.05	-0.024	0.049	-0.006	-0.011	0.022	-0.088	-0.029	-0.143	0.003	0.02	-0.025	0.031	0.009	-0.039	-0.064
ELOC (UniProt Q15369)	0.003	0.014	-0.028	0.013	0.032	-0.003	0.116	0.049	-0.027	0.005	-0.008	-0.011	-0.015	-0.008	0.024	0.024	0.036	-0.007	-0.107	-0.053
DBT (UniProt P11182)	0.02	-0.037	0.036	-0.014	-0.002	-0.033	-0.026	-0.03	0.011	-0.207 (active)	-0.009	0.003	0.005	-0.021	-0.042	0.006	-0.011	0.027	0.022	-0.093
EXOC1 (UniProt Q9NV70)	0.061	0.025	-0.034	-0.069	-0.126	-0.051	-0.008	0.026	-0.098	0.032	0.043	-0.162	-0.228	-0.065	0.062	0.082	0.014	0.127	0.069	-0.165
EXOC5 (UniProt O00471)	-0.016	0.061	-0.109	-0.258	-0.1	-0.078	0.022	0.026	-0.076	0.039	0.01	-0.101	-0.222	-0.063	0.069	0.086	0.027	0.042	-0.02	-0.153
EIF3J (UniProt O75822)	-0.067	0.266 (active)	0.001	-0.019	-0.018	0.008	0.022	-0.014	-0.013	0.033	0.035	-0.033	-0.072	0.007	0.012	0.143	0.001	0.042	-0.017	0.022
DYNC1LI2 (UniProt O43237)	-0.041	-0.004	0.109	0.015	-0.068	0.125	-0.184	0.052	-0.01	0.024	0.093	-0.021	0.206	-0.075	-0.026	0.075	-0.101	0.214	0.158	-0.108
DHCR7 (UniProt Q9UBM7)	0.428 (active)	-0.005	-0.282	-0.005	-0.109	0.05	0.257	-0.016	-0.167	0.166	0.08	0.014	0.239	-0.134	0.082	0.03	-0.023	-0.084	-0.04	-0.026
DBN1 isoform 3 (UniProt Q16643)	-0.106	0.032	-0.05	-0.043	0.264 (active)	-0.041	-0.22	-0.069	0.086	0	0.098	0.027	-0.039	-0.003	-0.036	0.128	-0.032	0.066	-0.03	-0.053
DHX40 (UniProt Q8IX18)	-0.033	0.038	-0.052	-0.289 (active)	-0.229	0.118	0.103	0.035	0.017	0.084	-0.093	-0.036	-0.157	-0.042	-0.004	-0.097	0.081	-0.027	-0.116	-0.04
DMAC1 (UniProt Q96GE9)	-0.138	-0.047	-0.083	0.067	0.118	-0.007	-0.014	0.095	-0.156	0.085	0.136	0.031	0.015	-0.07	-0.004	0.019	-0.003	-0.185	-0.427	0.113
DAB2 (UniProt P98082)	-0.041	0.085	-0.152	0.002	-0.178	-0.098	0.01	-0.007	-0.042	-0.024	-0.006	-0.033	-0.124	0.016	-0.026	-0.066	0.037	0.102	0.001	-0.041
FADS3 (UniProt Q9Y5Q0)	-0.11	0.044	0.108	-0.012	-0.109	-0.013	0.034	-0.037	-0.033	0.059	-0.086	-0.096	-0.074	0.079	-0.06	0.024	0.022	-0.008	0.259	-0.034
DNAJC1 (UniProt Q96KC8)	-0.185	-0.026	-0.035	0.016	-0.064	0.002	0.028	0.047	0.039	0.041	0.013	-0.055	-0.082	-0.08	0.042	0.106	0.017	0.01	-0.016	-0.083
DCTPP1 (UniProt Q9H773)	-0.053	0.105	0.008	-0.013	0.068	-0.025	0.073	0.029	0.074	0.047	-0.051	0.117	-0.014	0.028	0.062	-0.093	0.005	-0.003	-0.001	0.008
DNAJC7 (UniProt Q99615)	-0.047	0.031	-0.107	-0.048	-0.136	0.024	0.068	0.058	-0.012	0.037	-0.067	-0.029	-0.204	-0.071	0.05	0.043	0.071	0.001	-0.03	-0.001
DDX4 (UniProt Q9NQI0)	0.244	-0.511	-0.172	-0.187	0.107	-0.068	-0.217	0.052	0.268	-0.484	-1.13 (active)	0.01	0.297	-0.35	-0.405	-0.253	-0.146	0.171	-0.273	-0.194
FAM160B1 (UniProt Q5W0V3)	-0.018	0.023	-0.032	-0.049	-0.082	-0.014	-0.053	-0.039	0.115	0.023	0.04	-0.038	-0.211 (active)	-0.043	0.026	0.139	0.069	-0.026	-0.064	0
DNAJB1 (UniProt P25685)	-0.026	0.013	-0.042	-0.058	-0.064	0.026	0.035	0.02	-0.026	0.01	-0.006	-0.041	-0.09	-0.083	0.013	0.034	0.044	0.011	-0.005	-0.04
ELOVL5 isoform 2 (UniProt Q9NYP7)	-0.166	0.124	-0.182	0.021	-0.147	-0.054	0.063	0.011	-0.204	0.068	-0.07	0.001	-0.194	-0.065	0.056	0.062	0	0.098	0.035	-0.158
DHRS1 (UniProt Q96LJ7)	0.352	0.316	0.638	-0.076	0.02	-0.14	1.1 (active)	-0.106	0.717	0.178	-0.118	-0.047	0.184	0.095	-0.082	-0.098	-0.237	0	0.834 (active)	0.291
ELOVL1 (UniProt Q9BW60)	-0.245	0.12	-0.126	0.024	-0.041	-0.011	0.139	-0.097	-0.093	0.011	0.017	-0.191	-0.087	-0.055	0.05	0.321	-0.006	-0.046	0.002	0.035
EIF4G3 isoform 3 (UniProt O43432)	-0.01	–	-0.043	-0.12	-0.006	0.052	-0.073	0.056	0.083	-0.005	0.012	-0.092	-0.062	-0.016	0.01	–	-0.114	0.146	–	-0.515 (active)
DHX16 (UniProt O60231)	0.001	0.044	-0.031	0.019	-0.095	-0.006	0.059	0.002	-0.04	0.147	0.005	0.018	-0.021	-0.044	0.013	0.001	0.049	-0.142	-0.012	-0.041
